Screening results deposited in PubChem BioAssay by National Center for Advancing Translational Sciences (NCATS).
In the library only some 13% were active in any assay of this set; here they are far more common.
HADH2 inhib = HADH2 (human) dehydrogenase inhibition | Q99714 | recombinant HADH2, NADH fluorescence, beta-hydroxybutyryl-CoA | Potency, µM (series often up to 57.1 µM), for the others: at the top dose activity change, negative = inhibition, actives largely listed as inhibitors | hit rate 3.4% among 73,000 | AID 886; note: potency is the fitted concentration of half-maximal effect; % is set by controls: 0 for no effect and ±100 for the full control effect; nearly all actives have a fitted effect of over 60% in size
Target sequence (Q99714 whole entry, looked up, one chain of several): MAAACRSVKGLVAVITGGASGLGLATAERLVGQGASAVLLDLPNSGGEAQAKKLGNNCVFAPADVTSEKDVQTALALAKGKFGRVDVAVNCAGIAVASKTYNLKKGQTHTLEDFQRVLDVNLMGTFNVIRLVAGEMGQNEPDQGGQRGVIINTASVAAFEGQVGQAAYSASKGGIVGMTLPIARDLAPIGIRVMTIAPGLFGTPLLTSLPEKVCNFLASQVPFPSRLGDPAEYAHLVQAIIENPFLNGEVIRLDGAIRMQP
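20 nM HADH2 + cpd, 15 min RT; add 1 mM NAD+/90 uM beta-hydroxybutyryl-CoA; kinetic fluorescence 360/450 nm, 4 min. Tris-HCl pH 9.0, 0.01% Tween-20.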
HSD17B inhib = inhibitors of human HSD17B10 dehydrogenase; Q99714; recombinant HSD17B10, NADH fluorescence kinetic; Potency, µM (top dose mostly 57.1 µM), without a hit: top-dose activity change, negative = inhibition, actives largely listed as inhibitors; hit rate 7.6% among 75,000;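 note: the protocol describes HADH2 (HSD17B10) and not the HSD17B4 of the title; potency is the fitted concentration of half-maximal effect; % is set by controls: 0 for no effect and ±100 for the full control effect; nearly all actives have a fitted effect of over 70% in size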
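His-tagged E. coli-expressed HADH2 at 20 nM in 100 mM Tris-HCl pH 9.0 with 0.01 % Tween-20, preincubated 15 min with compound at room temperature. Reaction with 1 mM NAD+ and 90 uM beta-hydroxybutyryl coenzyme A; NADH fluorescence (360/450 nm) read kinetically over 4 min, last minus first point.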
4MU fluor = compounds fluorescent in 4-MU spectral region; max dye-equivalent concentration, M; compound autofluorescence, 340/450 nm, 4-MU equivalents; hits give high values; AID 589; hit rate 11% among 59,000; in the data active = max dye-equivalent concentration above about 10 nM; inconclusive = mostly about 1.1 nM to 9.6 nM
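Compounds in 100 mM Tris, pH 8.0, incubated 15 min at room temperature, then fluorescence read at 340 nm excitation/450 nm emission. Signal converted to 4-MU dye-equivalent concentration using an on-plate six-point 4-MU standard curve.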
A350 autofl = A350 region autofluorescence; hit rate 11% among 59,000; Compound autofluorescence, 340/450 nm, Alexa 350 dye-equivalents; hits give high values; max dye-equivalent concentration, M; AID 590; in the data active = max dye-equivalent concentration above about 10 nM; inconclusive = mostly about 1.1 nM to 9.6 nM
GBA activity = human lysosomal glucosylceramidase modulation | Potency, µM | P04062 | purified enzyme, resorufin glucoside fluorescence (screen aimed at inhibitors), 20 min | hit rate 1.1% among 48,000 | AID 360; in the data active = potency below about 15 µM; inconclusive = mostly about 16 µM to 33 µM;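 note: potency is the fitted concentration of half-maximal effect; the screen sought inhibitors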
Target sequence (P04062 whole entry, looked up): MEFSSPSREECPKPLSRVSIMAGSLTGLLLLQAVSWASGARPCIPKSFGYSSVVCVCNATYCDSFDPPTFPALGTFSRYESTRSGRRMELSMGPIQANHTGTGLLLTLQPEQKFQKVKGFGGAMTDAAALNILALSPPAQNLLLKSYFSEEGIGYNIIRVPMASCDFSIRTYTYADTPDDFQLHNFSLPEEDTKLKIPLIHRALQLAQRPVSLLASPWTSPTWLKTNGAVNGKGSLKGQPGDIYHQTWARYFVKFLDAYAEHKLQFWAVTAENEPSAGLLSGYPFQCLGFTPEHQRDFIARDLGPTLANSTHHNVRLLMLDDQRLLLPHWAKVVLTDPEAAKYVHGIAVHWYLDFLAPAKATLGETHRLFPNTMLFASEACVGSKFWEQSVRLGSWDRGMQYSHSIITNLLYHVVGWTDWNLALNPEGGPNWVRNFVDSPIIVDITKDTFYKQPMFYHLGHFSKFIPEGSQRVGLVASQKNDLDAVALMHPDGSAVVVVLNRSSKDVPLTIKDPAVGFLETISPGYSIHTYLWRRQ
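Compounds titrated against 0.2 nM normal enzyme, 30 uM resorufin beta-D-glucopyranoside substrate, citrate/phosphate buffer with taurocholate and tween-20, pH 5.9. Reaction ran 20 min at room temperature; fluorescence (Ex 548/Em 600) gave AC50.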
AID923 = qHTS Assay for Allosteric/Competitive Inhibitors of Caspase-1: Spectroscopic Profiling in AFC Spectral Region. hit rate 1.1% among 75,000. Potency, µM (titrated, usually from 57.5 µM), for inactives: top-dose fluorescence increase, usual class: activators. compound fluorescence, AFC spectral region (405/520 nm). AID 923, 2007; note: potency is the fitted concentration of half-maximal effect; 0% is about no effect
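Titrations up to 57 uM read every 20 sec for 3 min (405/520 nm) with 50 nM caspase 1 and 5 uM Ac-WEHD-AFC, pH 7.5 HEPES buffer. Fluorescence-vs-time intercept gave baseline, scaled against on-plate AFC standard.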
* hit, by the source's call; i = inactive; u = inconclusive; x = no result given; [ ] = dose if it differs, or a comment. Unless noted, calls come from the whole dose curve; as a rule, active = well fitted curve in the direction sought with a large enough effect; inconclusive = small, poorly fitted or top-dose-only effect, or another doubt; inactive = no such curve, though single readings can be large; an effect the other way counts as inactive or inconclusive.

SMILES | HADH2 inhib | HSD17B inhib | 4MU fluor | A350 autofl | GBA activity | AID923
CC(C)CNC(=O)c1noc2c1CCCC2 | 23% | 7% | x | x | x | 2%
CCn1cc(C(=O)N2CC(C)CC(C)C2)c(=O)c2cc(S(=O)(=O)N3CCOCC3)ccc21 (centres undefined) | -3% | -7% | i | i | >77 | -1%
CCCS(=O)(=O)O | 10%[11.4 µM] | 0%[11.4 µM] | i | i | x | -3%[11.5 µM]
O=C(Nc1cnn(Cc2ccc(Cl)cc2Cl)c1)c1noc2c1CCCC2 | -27% | -9% | x | x | x | -1%
O=C(c1noc2c1CCCCC2)N1CCN(C(c2ccccc2)c2ccccc2)CC1 | 4% | 1% | i | i | >15 | -1%
Cc1ccc2cccc(OCC(=O)NCc3ccco3)c2n1 | 6% | -3% | i | i | >77 | -1%
CN1Cc2c(N)cccc2C(c2ccccc2)C1 (centres undefined) | x | 2% | 1.1e-08M* | 1.4e-08M* | x | x
CC(=O)OCC(=O)[C@@]1(O)CCC2C3CC[C@H]4CC(O)CC[C@@]4(C)C3C(=O)C[C@]21C (some centres undefined) | x | -7% | x | x | x | -2%
CCOc1ccccc1-c1nc(C(N)=O)c2[nH]c(=O)n(-c3cccc(C)c3)c2n1 | u | 25µM* | 3.4e-08M* | 3.4e-08M* | >77 | -1%
CCCCNC(=O)CC1N=C2c3ccccc3N=C(SCC(=O)Nc3cccc(C)c3)N2C1=O (centres undefined) | -7% | -9% | 1.4e-08M* | 1.3e-08M* | >77 | -3%
COc1ccccc1NC(=O)C1CCCCC1 | -7% | 3% | i | i | >77 | -1%
O=C(c1ccco1)N1CCC2(CC1)CCN(c1ccccn1)CC2 | -9% | 32µM* | i | i | x | 1%
Cc1ccc(Nc2nc(N)nc(CN3CCN(Cc4ccc5c(c4)OCO5)CC3)n2)cc1Cl | -13% | -12% | i | i | u | 1%
CCc1cc(=O)oc2cc(OCc3nn[nH]n3)ccc12 | 25µM* | 25µM* | 1.9e-08M* | 2.4e-08M* | >77 | -1%
CCCCCCC(=O)c1c(C)[nH]c(C(=O)OCC)c1C | 14% | 1% | x | x | x | 0%
O=C(Nc1nc(-c2ccc(Cl)s2)cs1)c1cccs1 | 13µM* | 25µM* | i | i | i | 1%
CCOc1cc(-c2noc(-c3cccnc3)n2)ccc1OC | -8% | -4% | i | i | >77 | 1%
COc1ccccc1NC=C1C(=O)OC2(CCCCC2)OC1=O | -1% | -11% | u | u | >77 | -2%
Cc1ccc2cc(C(c3nnnn3C3CCCC3)N(Cc3ccccc3)Cc3ccco3)c(=O)[nH]c2c1 (centres undefined) | -6% | u | u | u | u | 1%
CC1CCc2cc(F)cc3c(O)c(C(=O)NCC4CCCO4)c(=O)n1c23 (centres undefined) | x | x | 1.5e-08M* | 1.8e-08M* | x | x
CCOC(=O)C1CCN(C(=O)c2cc(OCC)c(OCC)c(OCC)c2)CC1 | -1% | 1% | i | i | >77 | 0%
Cc1ccc(CNC(=O)[C@H]2C[C@@H]2[C@H](NP(=O)(c2ccccc2)c2ccccc2)c2ccccc2)c(F)c1F | 7% | 9% | x | x | x | -1%
Cc1ccc(C(=O)Nc2ccccc2N2CCOCC2)c(C)c1 | 6% | 4% | x | x | x | 0%
CC(=O)NCCNc1cc(-c2ccccc2CN(C)C)ncn1 | -4% | -25% | i | i | x | 2%
CSc1[nH]c(=O)c(C(=O)O)cc1C#N | -22% | u | i | i | >77 | 0%
SMILES | HADH2 inhib | HSD17B inhib | 4MU fluor | A350 autofl | GBA activity | AID923
C=CCn1c(SCC(=O)Nc2ccc3c(c2)CCC3)nnc1-c1cccs1 | -2% | 3% | i | i | >77 | 2%
CCCCOC(=O)C(C#N)c1nc2ccccc2nc1N1CCN(Cc2ccc3c(c2)OCO3)CC1 (centres undefined) | 11% | 1% | u | u | x | 5%
CCCCS(=O)(=O)NC1=NCN(C2CCN(Cc3ccccc3)CC2)CN1 | 3% | 3% | i | i | >77 | 1%
O=C1CCCN1CN(C(=O)c1ccccc1)c1ccc(F)cc1 | 2% | 0% | i | i | >77 | 0%
COc1nc2c(C)cccc2cc1-c1noc(-c2ccco2)n1 | 19% | 25µM* | u | u | i | 0%
CCCn1c(C)nc2c(N3CCOCC3)nc(C)nc21 | 16% | -6% | x | x | x | 2%
Cc1ccc(Cn2nnc3c(=O)[nH]c(C4CCN(S(=O)(=O)c5ccc(F)cc5)CC4)nc32)cc1 | -8% | u | i | i | 5.5* | 1%
O=C(c1csnn1)N1CCC2(CC1)CCN(c1ccccn1)CC2 | 5% | 25µM* | i | i | x | 1%
COc1ccccc1-c1nnc(Nc2nc3c(OC)cccc3s2)o1 | 32µM* | 69% | 1.1e-06M* | 9.4e-07M* | >77 | 0%
C[C@@H](NC(=O)/C(C#N)=C/c1ccc(O)c(O)c1)c1ccccc1 | 25µM* | u | x | x | x | -2%
Nc1ccccc1S(N)(=O)=O | -5%[25.6 µM] | 4%[25.6 µM] | 3.6e-08M* | 3.6e-08M* | x | 5%[25.7 µM]
Cn1ncc(Cl)c1C(=O)N1CCc2ccccc21 | 3% | 12% | i | i | >77 | 3%
CCN1CCN(Cc2c(O)ccc3c(=O)c(-c4ccc(OC)c(OC)c4)c(C)oc23)CC1 | u | 32µM* | 2.6e-07M* | 3.3e-07M* | x | 0%
COc1ccc2[nH]c(=O)c(CN(Cc3ccco3)C(=O)c3ccccc3)cc2c1 | -22% | 32µM* | 2.1e-07M* | 3.2e-07M* | >77 | 5%
Cc1noc(C)c1-c1nccc(N2CCNCC2)n1 | u | -2% | 1.2e-08M* | 1.3e-08M* | x | -2%
CS(=O)(=O)N1CCC2(CCCN(C(=O)Nc3cccc(C#N)c3)C2)CC1 | 4% | 7% | i | i | x | 5%
COc1cc(C2c3c(oc4ccccc4c3=O)C(=O)N2Cc2ccncc2)ccc1O (centres undefined) | u | u | i | u | >77 | 1%
O=C(Nc1cnn(Cc2ccc(Cl)cc2Cl)c1)c1cc(-c2cccs2)on1 | -2% | 20µM* | i | i | >77 | 1%
Fc1ccc(CN2CCCCCCC2)cc1F | 6% | 4% | x | x | x | 2%
FC(F)(F)c1ccccc1-c1nccc(N2CCNCC2)n1 | 7% | -1% | i | i | x | 2%
CC(=O)c1c(C)nn(CC(O)Cn2c3c(c4cc(C)ccc42)CCCC3=O)c1C (centres undefined) | u | 25µM* | 1.1e-07M* | 9.5e-08M* | >77 | 7%
Cc1cccc(CNC(=O)c2ccccc2N)c1 | 25µM* | 32µM* | 8e-08M* | 8.9e-08M* | >77 | -1%
N#C/C(=C\c1ccc(O)c(O)c1)C(=O)Nc1ccccc1 | u | u | i | i | x | 2%
C=CCCCC | 1% | -1% | x | x | x | -1%
N[C@@H](Cc1cccc([N+](=O)[O-])c1)C(=O)O | 5%[11.4 µM] | -3%[11.4 µM] | i | i | x | -3%[11.5 µM]
O=C(Oc1ccccc1)N1CCC2(CC1)CCN(c1ccccn1)CC2 | -27% | 32µM* | i | i | x | 0%
Nc1nc(-c2nc3ccccc3[nH]2)cs1 | -6% | -10% | i | i | >77 | -1%
